A selection: hits, their analogues and other compounds. The true share with any hit is near 3.5%.
GPR151 ag = human GPR151 activation | actives 1% (n = 650,000) | PathHunter beta-arrestin GPR151 cells, luminescence | activation, % at 11.2 µM | AID 1508602 | Q8TDV0; in the data active means activation above about 4.9%;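 further: 0% = median of compound wells and 100% = cells with positive control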
Target sequence (Q8TDV0 whole entry, looked up): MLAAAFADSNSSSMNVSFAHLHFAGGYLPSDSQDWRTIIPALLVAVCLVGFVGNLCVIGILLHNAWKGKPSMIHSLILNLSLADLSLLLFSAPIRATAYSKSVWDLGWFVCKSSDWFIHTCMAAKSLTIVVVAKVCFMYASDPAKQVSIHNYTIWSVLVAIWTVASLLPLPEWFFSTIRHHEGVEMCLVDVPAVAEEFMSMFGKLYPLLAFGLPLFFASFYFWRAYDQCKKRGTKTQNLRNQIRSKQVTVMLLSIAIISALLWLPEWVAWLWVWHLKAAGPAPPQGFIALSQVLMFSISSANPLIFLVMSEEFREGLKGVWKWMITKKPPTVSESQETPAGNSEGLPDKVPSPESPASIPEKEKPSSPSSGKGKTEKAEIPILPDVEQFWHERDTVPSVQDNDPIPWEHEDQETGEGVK
MITF primary = blocks human microphthalmia-associated transcription factor; inhibition, % at 2.6 µM; AID 1259374; actives 0.91% (n = 650,000); AlphaScreen MITF homodimerization, bead proximity signal; O75030; in the data active means inhibition above about 50%;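 further: 0% = vehicle wells with protein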
TEAD-YAP inh = TEAD-YAP interaction inhibition; actives 1.4% (n = 640,000); AID 1259422; inhibition, % at 9.12 µM; HEK-TIYL cells, TEAD-Gal4/YAP UAS-luciferase luminescence; in the data active means inhibition above about 32%;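 further: 0% = median of test compound wells and 100% = reference inhibitor wells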
FBW7 act = activators of human E3 ligase FBW7; Q969H0; AlphaScreen FBW7–phospho-cyclin E peptide binding, activator screen; normalized activity (activation), % at 26.1 µM; actives 0.13% (n = 650,000); AID 1259310; in the data active means normalized activity above about 1.9%;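 further: purified mutant Fbw7 with reduced substrate affinity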
Numbers without * were called inactive.

SMILES | GPR151 ag | MITF primary | TEAD-YAP inh | FBW7 act
CCOc1cc(C=O)ccc1OCCCCN1CCOCC1 | -1 | -7 | 9 | 0
Cc1c(C(=O)Nc2nc3ccccc3s2)sc2nc(C)n(C)c(=O)c12 | -2 | 0 | 45* | 0
COc1ccccc1N1CC(O)(c2ccc3c(c2)OCCO3)[N+]2=C1CCCCC2 (stereo not drawn) | 0 | 12 | 5 | 0
Cc1ccc2ccc(C(Nc3ccccn3)c3ccccn3)c(O)c2n1 (stereo not drawn) | 0 | 6 | 39* | 0
COC(=O)c1ccc(-c2nc3cc(NC(C)=O)c(N)cc3o2)cc1 | -1 | 5 | -1 | 0
COC(CN(C)C1=NC(=O)/C(=C\c2ccc(SC)cc2)S1)OC | -1 | 5 | 42* | 0
Cc1c(C(=O)O)[nH]c2c1C(=O)CC(c1ccc(Cl)cc1)C2 (stereo not drawn) | -1 | -7 | -2 | 0
N#Cc1c(N)nc(SCC(=O)c2ccc(F)cc2)c(C#N)c1-c1ccc(O)cc1 | 4 | -5 | 34* | 0
CC(=O)Nc1ccc(Nc2nc(Nc3ccccc3)nc3c2ncn3-c2ccsc2)cc1 | 0 | 11 | 36* | 0
COc1ccc(-c2cc(C(F)(F)F)n3nc(C(=O)N4CCN(c5cccc(Cl)c5)CC4)cc3n2)cc1 | -1 | -2 | -8 | 0
Cc1ccccc1C(=O)Nc1ccc(OC(=O)c2ccccc2C)cc1 | 3 | -4 | 64* | 0
CCOC(=O)C(=CNc1ccc(S(=O)(=O)N(CC)CC)cc1)C(=O)OCC | 1 | 3 | 0 | 0
C=CCN(CC=C)Cc1cc(O)c(CN(CC=C)CC=C)cc1O | 0 | 53* | -8 | 0
COc1ccc(-n2cc(-c3ccccc3)c3c(N4CCC(C(N)=O)CC4)ncnc32)cc1 | 2 | 10 | 5 | 0
COc1c(-c2cnn(C)c2)ccc2cnc(Nc3ccc(-n4cnc(N5CCOCC5)n4)cc3)nc12 | -1 | 15 | 81* | 0
CC1=CC(C)(C)N2C(=O)C(=O)c3cc(OC(=O)C4CCCO4)cc1c32 (stereo not drawn) | 0 | 12 | 57* | 0
CCOc1ccc(S(=O)(=O)n2cnc3cc(C)c(C)cc32)cc1 | 1 | -3 | 34* | 0
CCCNc1nnnc2c1cnn2-c1ccccc1 | 0 | 8 | -34 | 0
Cc1cccc(N2CCN(C(c3ccncc3)c3nnnn3C(C)(C)C)CC2)c1C (stereo not drawn) | -4 | -7 | 62* | 0
O=C(Nc1ccc(NC(=O)c2ccccc2I)cc1Cl)c1ccco1 | 1 | -2 | -9 | 0
COc1ccc(N/N=C(\C#N)C(=N)SCc2ccccc2)cc1 | 1 | 3 | 33* | 0
CCCN(C(=O)CCl)C1CCS(=O)(=O)C1 (stereo not drawn) | 0 | 5 | 50* | 0
COc1ccc(S(=O)(=O)N2CCCc3ccccc32)cc1 | 0 | -8 | 58* | 0
Cc1sc2ncn(CC(=O)Nc3ccc(C(F)(F)F)cc3)c(=O)c2c1S(=O)(=O)N1CCCCC1 | -1 | 3 | -4 | 0
COc1ccc(-n2ncc3c(N(C)C4CCCCC4)ncnc32)cc1 | 2 | -3 | 93* | 0
SMILES | GPR151 ag | MITF primary | TEAD-YAP inh | FBW7 act
Cc1cc(NCCO)nc(NCCCN2CCCC2=O)n1 | -1 | 2 | 8 | 0
C=CCN(CC=C)C(=O)CC1(c2cccc(F)c2)CC(=O)N(C)C1=O (stereo not drawn) | -1 | 3 | 3 | 0
Cc1cc(/C=C(\C#N)C(=O)N2CCOCC2)c(C)n1C1CCCC1 | -3 | 6 | 32* | 0
COc1cccc(CCc2nc3c(OC)cc(-c4cn[nH]c4)cc3c(=O)[nH]2)c1 | -1 | 16 | 36* | 1
N#C/C(C(=O)N1CCCC1)=c1/s/c(=C\c2ccc(C(=O)O)cc2)c(=O)n1-c1ccccc1 | 0 | -15 | 1 | 0
COc1ccc(-c2nc(N3CCN(C)CC3)[nH]c(=O)c2C#N)cc1 | -1 | 4 | -2 | 0
Cc1cc(C)n(C(=O)CCNS(=O)(=O)c2ccc(Cl)cc2)n1 | 0 | 6 | 2 | 0
CCC(C)NC(=O)CN(c1cc(C(F)(F)F)ccc1Cl)S(C)(=O)=O (stereo not drawn) | -1 | 9 | -1 | 0
COC(=O)/C=C1\S/C(=N\N=C\c2ccccc2)NC1=O | 1 | 9 | 7 | 0
COc1ccc(Br)cc1C(=O)N/N=C/c1cccc(OC)c1O | 1 | 10 | 22 | 0
COc1ccc(CCNc2cc(N3CCN(C)CC3)ccc2[N+](=O)[O-])cc1OC | 1 | -1 | 48* | 0
Cc1ccnc(NC(=S)NC(=O)c2cccc(Br)c2)c1 | 0 | -5 | 33* | 0
O=C(O)c1ccc2c([N+](=O)[O-])cccc2n1 | 1 | -5 | 5 | 0
CCCCN1/C(=C/c2ccc3ccccc3[n+]2CC)Sc2ccccc21 | 4 | 5 | 92* | -1

Compound activity: PubChem, The Scripps Research Institute Molecular Screening Center
